A short description of test [1]: qHTS for Inhibitors of Cell Surface uPA Generation: Validation Assay (AID 493164).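 Also: RAW 264.7 macrophage cells exposed to compound for 18 h.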 The procedure, abridged: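 Compounds are titrated over seven points (2.45 nM–38.3 uM final) onto pre-plated RAW 264.7 cells and incubated for 18 h. Retained intracellular ATP, measured with ATP-Lite, indicates blocked lethal factor entry.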
The target in test [2] is Peptidyl-prolyl cis-trans isomerase NIMA-interacting 1 (Homo sapiens) (UniProt Q13526). The experiment in a line: qHTS Validation Assay to Find Inhibitors of Pin1 (AID 504536; active = well fitted inhibition curve with a large enough effect in the polarisation, with a control signal flat, not every such curve was filed as active; the % refers to the polarisation). The procedure, abridged:
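Fluorescence polarization competition: compounds (titration) displace HiFluor-488-labeled Pin1-1b peptide from Pin1 (0.3 uM final) in pH 7.5 HEPES buffer with DTT, 10 min at room temperature; %Activity normalized to no-enzyme wells, curves fitted.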
For orientation: In qHTS, concentration-response curves come from the screen itself.

For test [3], the target named is Phosphoglycerate kinase, glycosomal (Trypanosoma brucei brucei) (UniProt P07378). The experiment in a line: qHTS Validation Assay to Find Inhibitors of Phosphoglycerate Kinase (AID 504547). Put shortly:
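Luminescence end-point (Kinase-Glo Plus, 10 min) after a 60 min room-temperature coupled reaction. GAPDH at 100nM final supplies 1,3-BPG to PGK. Buffer: 100mM TEA pH 7.6, 5mM MgCl2, 0.01% Tween-20. Wells lacking PGK served as controls.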

The target of test [4] is phosphoglycerate mutase (Leishmania major) (UniProt Q4Q090). Put plainly: qHTS Validation Assay to Find Inhibitors of Phosphoglycerate Mutase (AID 504548).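 Also: end-point luminescence from Kinase-GloPlus after the PGAM reaction; series mostly up to about 58 µM.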 As to conditions: Potency: inhibition qHTS. The procedure, abridged:
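Inhibition of L. major PGAM was assessed by Kinase-GloPlus luminescence following a 45-minute room-temperature reaction with enzyme at 1.25nM final.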

Test [5] concerns the target Ubiquitin carboxyl-terminal hydrolase 1 (Homo sapiens) (UniProt O94782). The experiment in a line: Inhibitors of USP1/UAF1: Pilot qHTS (AID 504865). Also: nearly all actives have a fitted effect of over 35% in size. Also: potency is read from the fitted curve at half-maximal effect. The procedure, abridged: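 Kinetic fluorescence assay: 1nM USP1/UAF1, 15 min compound preincubation, then 150nM Ub-Rho; 480/540 nm.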
Test [6] in a line: qHTS for Inhibitors of ATXN expression: Validation of Cytotoxic Assay (AID 588349). Put shortly: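 Cytotoxicity counter-screen: HEK293 cells exposed to compound titrations, 72 hr, 37 degrees C. Read-out is intracellular ATP (CellTiter Glo luminescence) as a viability measure.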
A short description of test [7]: qHTS for Inhibitors of ATXN expression: Validation (AID 588378). Also: nearly all actives have a fitted effect of over 75% in size. Also: potency is read from the fitted curve at half-maximal effect. Put shortly:
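Validation of ATXN2 expression inhibitors uses a cell-based luciferase fusion reporter in HEK293 cells, with 24 h compound exposure and paired viability (fluorescence) and reporter (luminescence) end-point reads.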

In test [8] the target is Galactokinase (Homo sapiens) (UniProt P51570). Put plainly: qHTS Validation Assay for Inhibitors of Human Galactokinase (GALK) (AID 493189). Also: potency is read from the fitted curve at half-maximal effect. The procedure, abridged: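 Compounds were pin-transferred into ATP buffer, then GALK-galactose mix was added (final 5 nM enzyme, 100 uM galactose, 35 uM ATP). After 1 h at room temperature, remaining ATP was measured luminescently.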
Chain of Galactokinase (Homo sapiens) (P51570 whole entry, looked up): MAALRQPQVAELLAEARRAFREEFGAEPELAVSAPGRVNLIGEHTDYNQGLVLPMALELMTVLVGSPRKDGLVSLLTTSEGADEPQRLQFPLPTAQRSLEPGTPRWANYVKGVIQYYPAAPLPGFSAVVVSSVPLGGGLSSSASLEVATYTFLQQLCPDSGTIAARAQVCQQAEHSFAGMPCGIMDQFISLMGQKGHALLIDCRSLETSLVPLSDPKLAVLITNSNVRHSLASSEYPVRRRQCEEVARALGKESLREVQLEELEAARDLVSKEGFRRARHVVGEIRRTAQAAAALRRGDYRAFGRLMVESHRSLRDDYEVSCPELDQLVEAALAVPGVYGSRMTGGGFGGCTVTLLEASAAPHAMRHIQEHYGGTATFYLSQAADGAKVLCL

For test [9], the target named is DNA dC->dU-editing enzyme APOBEC-3G (Homo sapiens) (UniProt Q9HC16). The experiment in a line: qHTS for inhibitors of Vif-A3G interactions: Validation (AID 588379). Also: potency is read from the fitted curve at half-maximal effect. The procedure, abridged:
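Yellow fluorescence (Ex 488, Em 500-530) of Vif-coexpressing HeLa A3G-eYFP cells, scanned by Acumen cytometer, reports blocked A3G degradation. Cells plated at 700/well overnight at 37 deg C before compound addition, then a further overnight compound incubation at 37 deg C.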

Molecules are shown by their SMILES. Results filed as inconclusive are left out. Active and inactive are the calls of the source. Unless noted, calls follow the shape of the dose curve; as a rule, active = well fitted curve in the direction sought with a large enough effect; inconclusive = small, poorly fitted or top-dose-only effect, or another doubt; inactive = no such curve, though single readings can be large; an effect the other way counts as inactive or inconclusive.

Chain of Ubiquitin carboxyl-terminal hydrolase 1 (Homo sapiens) (O94782 whole entry, looked up): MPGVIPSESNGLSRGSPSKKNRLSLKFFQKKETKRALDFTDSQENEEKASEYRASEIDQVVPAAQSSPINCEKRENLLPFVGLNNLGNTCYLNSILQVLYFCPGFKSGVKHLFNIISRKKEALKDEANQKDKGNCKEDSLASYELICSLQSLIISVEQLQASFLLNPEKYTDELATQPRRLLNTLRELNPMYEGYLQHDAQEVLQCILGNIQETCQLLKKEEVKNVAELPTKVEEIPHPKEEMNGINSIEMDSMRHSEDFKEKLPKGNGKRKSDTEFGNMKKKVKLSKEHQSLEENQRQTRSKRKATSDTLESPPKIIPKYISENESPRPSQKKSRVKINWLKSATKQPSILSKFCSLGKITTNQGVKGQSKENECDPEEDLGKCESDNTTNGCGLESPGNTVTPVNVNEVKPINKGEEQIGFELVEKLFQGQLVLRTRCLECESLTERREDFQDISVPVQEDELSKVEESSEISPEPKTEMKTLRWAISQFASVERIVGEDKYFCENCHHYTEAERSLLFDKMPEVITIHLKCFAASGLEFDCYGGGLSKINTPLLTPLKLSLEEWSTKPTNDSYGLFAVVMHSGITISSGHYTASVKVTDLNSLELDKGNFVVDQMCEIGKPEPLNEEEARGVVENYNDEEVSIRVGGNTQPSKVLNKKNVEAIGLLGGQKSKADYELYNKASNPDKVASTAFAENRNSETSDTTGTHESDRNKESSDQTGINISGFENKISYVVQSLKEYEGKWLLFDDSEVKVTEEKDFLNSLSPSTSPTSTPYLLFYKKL
Chain of Peptidyl-prolyl cis-trans isomerase NIMA-interacting 1 (Homo sapiens) (Q13526 whole entry, looked up): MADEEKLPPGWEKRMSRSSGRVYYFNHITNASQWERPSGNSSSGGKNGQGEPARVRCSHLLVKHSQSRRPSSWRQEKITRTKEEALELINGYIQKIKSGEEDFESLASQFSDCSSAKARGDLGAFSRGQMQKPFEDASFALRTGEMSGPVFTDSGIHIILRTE
Chain of phosphoglycerate mutase (Leishmania major) (Q4Q090 1-553): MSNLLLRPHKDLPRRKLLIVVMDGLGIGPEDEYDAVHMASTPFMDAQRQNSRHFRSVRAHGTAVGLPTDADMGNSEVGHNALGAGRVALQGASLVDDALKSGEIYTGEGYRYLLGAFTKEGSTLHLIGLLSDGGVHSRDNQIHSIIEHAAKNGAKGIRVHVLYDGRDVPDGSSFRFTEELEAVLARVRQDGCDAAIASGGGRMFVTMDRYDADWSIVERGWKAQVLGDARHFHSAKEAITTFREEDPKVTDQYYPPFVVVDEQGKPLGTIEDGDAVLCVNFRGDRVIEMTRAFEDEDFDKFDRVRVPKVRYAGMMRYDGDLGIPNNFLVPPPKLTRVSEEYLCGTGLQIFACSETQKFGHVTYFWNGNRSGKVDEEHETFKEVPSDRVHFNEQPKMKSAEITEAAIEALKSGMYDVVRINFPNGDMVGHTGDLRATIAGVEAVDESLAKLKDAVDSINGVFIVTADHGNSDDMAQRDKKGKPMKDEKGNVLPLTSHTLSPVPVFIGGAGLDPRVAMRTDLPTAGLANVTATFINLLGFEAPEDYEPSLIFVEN
Chain of Phosphoglycerate kinase, glycosomal (Trypanosoma brucei brucei) (P07378 whole entry, looked up): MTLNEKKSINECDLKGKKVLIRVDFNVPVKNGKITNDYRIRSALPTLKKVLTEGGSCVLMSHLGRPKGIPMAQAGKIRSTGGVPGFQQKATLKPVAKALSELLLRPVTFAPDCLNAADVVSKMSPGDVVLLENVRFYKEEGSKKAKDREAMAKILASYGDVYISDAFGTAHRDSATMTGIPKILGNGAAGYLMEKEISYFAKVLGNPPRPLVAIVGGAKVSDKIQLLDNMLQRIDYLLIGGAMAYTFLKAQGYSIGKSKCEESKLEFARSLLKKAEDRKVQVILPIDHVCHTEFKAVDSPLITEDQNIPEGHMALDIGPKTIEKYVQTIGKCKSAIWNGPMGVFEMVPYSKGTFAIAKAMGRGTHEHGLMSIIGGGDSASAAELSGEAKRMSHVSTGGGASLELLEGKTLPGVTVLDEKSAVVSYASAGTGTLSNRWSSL
Chain of DNA dC->dU-editing enzyme APOBEC-3G (Homo sapiens) (Q9HC16 whole entry, looked up): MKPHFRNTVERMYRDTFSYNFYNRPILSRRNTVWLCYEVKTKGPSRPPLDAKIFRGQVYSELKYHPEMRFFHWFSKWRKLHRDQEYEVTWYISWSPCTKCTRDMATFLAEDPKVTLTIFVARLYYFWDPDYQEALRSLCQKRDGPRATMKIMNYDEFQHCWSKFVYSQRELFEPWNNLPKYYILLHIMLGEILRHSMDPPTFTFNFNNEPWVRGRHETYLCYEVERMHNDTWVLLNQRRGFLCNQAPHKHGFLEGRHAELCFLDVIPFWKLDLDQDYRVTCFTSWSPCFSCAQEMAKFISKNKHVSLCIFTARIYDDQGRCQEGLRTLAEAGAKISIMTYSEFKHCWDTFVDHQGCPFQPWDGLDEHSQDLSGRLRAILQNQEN

On to `NS(=O)(=O)C#Cc1ccccc1`, for which, in test [1], the result was inactive. Also, the Potency entry in [2], in test [3], in test [4] and in [5] was “inactive” in each case.
For the molecule `CC(N)C(=O)OC(C)(C)Cc1ccc(Cl)cc1` (configuration not stated), the molecule was classed as inactive in [1]. In addition, the Potency result in test [2], in test [3], in test [4], in [5], in test [6] and in [7] was “inactive” throughout.
`O=C1NC(=O)/C(=C/c2ccc(-c3ccc(F)cc3O)o2)S1`: in test [1], the molecule was called inactive. Further, the Potency entry in [2], in test [3], in test [4], in test [6] and in test [7] was “inactive” throughout. Moreover, the Potency in test [5] was 44.7 µM (active).
In the case of `CC(C)CC(NP(=O)(O)O[C@@H]1O[C@@H](C)[C@H](O)[C@@H](O)[C@H]1O)C(=O)NC(Cc1c[nH]c2ccccc12)C(=O)O` (some centres not stated), in test [1], the call was inactive. Moreover, the Potency result in test [2], in [3], in test [4], in test [5], in test [6] and in test [7] was “inactive” in each case.
As to `CO/S(=N\S(=O)(=O)c1ccc(Cl)cc1)c1ccc([N+](=O)[O-])cc1` (configuration not stated), in test [1], the outcome was inactive. The Potency result in test [2], in [3], in [4], in test [6] and in test [7] was “inactive” throughout. Moreover, the Potency in [5] was 31.6 µM (active).
For `O=[N+]([O-])c1ccc(CSc2ncnc3c2ncn3[C@@H]2O[C@H](CO)[C@@H](O)[C@H]2O)cc1`, the outcome in test [1] was inactive. Besides, the Potency result in test [2], in test [3], in test [4], in test [5] and in [6] was “inactive” throughout.
For the molecule `CN1CC(=O)N/C1=N/C(=O)Nc1cccc(Cl)c1`, the outcome in [1] was inactive. Further, the Potency result in test [2], in [3], in test [4], in [5] and in test [6] was “inactive” in each case.
Consider `CN(C)CCCO[C@@H]1[C@H]2OC(C)(C)O[C@H]2O[C@@H]1[C@H](O)CO`, for which the result in [1] was inactive. For the same molecule, the Potency entry in test [2], in test [3], in test [4], in test [5], in test [6] and in [7] was “inactive” in each case.
For `NC(=S)NCCC[C@H](N)C(=O)O`, the outcome in test [1] was inactive. For the same molecule, the Potency result in test [2], in test [3], in test [4], in test [5], in [6] and in test [7] was “inactive” in each case.
On to `O=C1C(SCCO)=C(SCCO)C(=O)c2ccccc21`, for which, in test [1], the call was inactive. In addition, the Potency in test [8] is 25.1 µM (active); in [5], 15.8 µM (active); in test [7], 4.47 µM (active); in test [9] it was 4.73 µM (active). In addition, in test [4], the Potency entry is “inactive”.
For the molecule `Nc1nc(Nc2ccccc2)nc2c1ncn2[C@@H]1O[C@H](CO)[C@@H](O)[C@H]1O`, the call in [1] was inactive. The Potency result in [2], in [3], in [4], in test [5], in [6] and in [7] was “inactive” throughout.
